According to ChEMBL document CHEMBL1961873, “Compounds: GSK PKIS; Assays: Nanosyn kinase panel” (2012):

Experiments:
[1] = molecular target: T1, Tyrosine-protein kinase receptor TYRO3 (Homo sapiens) (UniProt Q06418); conditions: at 1 µM
T1 sequence (whole entry): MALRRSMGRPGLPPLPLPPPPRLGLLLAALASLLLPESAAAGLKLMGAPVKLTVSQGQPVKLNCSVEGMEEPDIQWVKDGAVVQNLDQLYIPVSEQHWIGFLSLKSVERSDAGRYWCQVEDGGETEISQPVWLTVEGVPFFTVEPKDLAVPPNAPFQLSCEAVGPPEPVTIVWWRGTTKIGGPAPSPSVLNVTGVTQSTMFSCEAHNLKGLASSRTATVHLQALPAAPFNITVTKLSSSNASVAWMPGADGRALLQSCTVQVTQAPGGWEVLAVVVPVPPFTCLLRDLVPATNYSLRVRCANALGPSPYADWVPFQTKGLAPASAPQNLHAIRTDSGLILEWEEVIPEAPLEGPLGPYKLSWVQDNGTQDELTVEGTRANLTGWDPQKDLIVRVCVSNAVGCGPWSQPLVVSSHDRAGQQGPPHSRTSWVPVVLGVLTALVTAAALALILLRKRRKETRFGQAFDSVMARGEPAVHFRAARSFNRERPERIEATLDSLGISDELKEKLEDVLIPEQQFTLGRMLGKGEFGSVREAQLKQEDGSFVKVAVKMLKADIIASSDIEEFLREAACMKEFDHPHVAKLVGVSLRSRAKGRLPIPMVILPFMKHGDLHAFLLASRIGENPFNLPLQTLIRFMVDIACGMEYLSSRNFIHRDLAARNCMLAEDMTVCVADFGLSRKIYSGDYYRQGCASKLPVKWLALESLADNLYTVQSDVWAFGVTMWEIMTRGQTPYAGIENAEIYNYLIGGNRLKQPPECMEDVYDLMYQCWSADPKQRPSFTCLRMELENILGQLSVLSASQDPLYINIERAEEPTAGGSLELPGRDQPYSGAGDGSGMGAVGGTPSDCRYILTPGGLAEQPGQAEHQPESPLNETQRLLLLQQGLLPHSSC

[2] = molecular target: Tyrosine-protein kinase Yes (Homo sapiens) (UniProt P07947); conditions: at 0.1 µM
Sequence of Tyrosine-protein kinase Yes (Homo sapiens) (P07947 2-543 limits assumed): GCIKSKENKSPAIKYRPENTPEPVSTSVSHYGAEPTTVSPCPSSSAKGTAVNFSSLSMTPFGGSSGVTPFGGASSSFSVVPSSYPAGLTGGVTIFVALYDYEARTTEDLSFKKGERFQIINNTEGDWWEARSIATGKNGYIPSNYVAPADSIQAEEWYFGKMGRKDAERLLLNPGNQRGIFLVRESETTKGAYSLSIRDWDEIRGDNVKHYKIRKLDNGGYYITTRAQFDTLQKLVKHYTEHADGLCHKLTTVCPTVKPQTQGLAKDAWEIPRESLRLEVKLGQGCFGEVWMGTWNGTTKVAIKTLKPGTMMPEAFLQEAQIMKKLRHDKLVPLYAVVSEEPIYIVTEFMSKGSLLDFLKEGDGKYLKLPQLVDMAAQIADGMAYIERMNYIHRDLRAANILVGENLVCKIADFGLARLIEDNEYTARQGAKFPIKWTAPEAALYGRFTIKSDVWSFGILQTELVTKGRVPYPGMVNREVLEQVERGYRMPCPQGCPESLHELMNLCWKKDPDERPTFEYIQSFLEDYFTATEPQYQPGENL

[3] = molecular target: Tyrosine-protein kinase Yes (Homo sapiens) (UniProt P07947); conditions: at 1 µM
[4] = molecular target: T2, Tyrosine-protein kinase ZAP-70 (Homo sapiens) (UniProt P43403); conditions: at 0.1 µM
T2 sequence (whole entry): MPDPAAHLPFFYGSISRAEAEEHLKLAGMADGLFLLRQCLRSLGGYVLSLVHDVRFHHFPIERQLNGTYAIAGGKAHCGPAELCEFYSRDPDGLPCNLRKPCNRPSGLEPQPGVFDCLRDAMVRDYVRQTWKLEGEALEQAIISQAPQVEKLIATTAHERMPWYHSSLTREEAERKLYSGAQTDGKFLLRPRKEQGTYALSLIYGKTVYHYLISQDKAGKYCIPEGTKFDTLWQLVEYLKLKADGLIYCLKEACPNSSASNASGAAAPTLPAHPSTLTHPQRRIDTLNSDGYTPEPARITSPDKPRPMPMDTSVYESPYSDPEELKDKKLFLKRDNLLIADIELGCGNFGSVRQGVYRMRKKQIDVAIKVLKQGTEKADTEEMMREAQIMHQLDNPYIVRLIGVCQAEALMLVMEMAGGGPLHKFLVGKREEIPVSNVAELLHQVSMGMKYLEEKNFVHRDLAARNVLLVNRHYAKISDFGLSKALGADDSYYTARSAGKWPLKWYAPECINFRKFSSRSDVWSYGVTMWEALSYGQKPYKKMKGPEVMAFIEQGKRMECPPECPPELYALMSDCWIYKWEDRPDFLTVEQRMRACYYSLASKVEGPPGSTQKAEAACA

[5] = molecular target: T2, Tyrosine-protein kinase ZAP-70 (Homo sapiens); conditions: at 1 µM
[6] = molecular target: Serine/threonine-protein kinase B-raf (Homo sapiens) (UniProt P15056); conditions: at 0.1 µM
Sequence of Serine/threonine-protein kinase B-raf (Homo sapiens) (P15056 whole entry): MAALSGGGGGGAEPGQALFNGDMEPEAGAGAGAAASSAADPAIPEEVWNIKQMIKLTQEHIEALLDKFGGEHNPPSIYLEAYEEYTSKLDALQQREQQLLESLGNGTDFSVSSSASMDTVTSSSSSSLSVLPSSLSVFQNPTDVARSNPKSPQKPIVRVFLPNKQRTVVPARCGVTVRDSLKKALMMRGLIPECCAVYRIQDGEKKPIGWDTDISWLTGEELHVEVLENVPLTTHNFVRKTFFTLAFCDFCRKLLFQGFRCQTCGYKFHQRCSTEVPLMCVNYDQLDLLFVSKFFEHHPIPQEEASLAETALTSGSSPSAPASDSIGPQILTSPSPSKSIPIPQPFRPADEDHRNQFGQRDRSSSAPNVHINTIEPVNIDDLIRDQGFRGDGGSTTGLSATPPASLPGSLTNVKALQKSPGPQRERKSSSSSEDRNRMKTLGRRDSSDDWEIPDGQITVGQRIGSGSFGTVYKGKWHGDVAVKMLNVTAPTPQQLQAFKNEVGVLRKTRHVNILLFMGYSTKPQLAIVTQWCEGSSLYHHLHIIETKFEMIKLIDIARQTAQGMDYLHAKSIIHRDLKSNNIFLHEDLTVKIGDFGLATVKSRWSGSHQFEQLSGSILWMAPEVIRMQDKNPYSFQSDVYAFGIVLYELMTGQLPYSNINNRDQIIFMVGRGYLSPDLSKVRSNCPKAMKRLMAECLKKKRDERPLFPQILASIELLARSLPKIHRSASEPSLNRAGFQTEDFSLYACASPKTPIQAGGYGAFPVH

[7] = molecular target: Serine/threonine-protein kinase B-raf (Homo sapiens) (UniProt P15056); conditions: at 1 µM
[8] = test system: Serine/threonine-protein kinase B-raf (Homo sapiens), P15056 [V600E]; conditions: at 0.1 µM
Sequence of Serine/threonine-protein kinase B-raf (Homo sapiens), P15056 [V600E] (P15056 whole entry V600E): as the sequence (P15056 whole entry) above, with V600E counted along it

[9] = test system: Serine/threonine-protein kinase B-raf (Homo sapiens), P15056 [V600E]; conditions: at 1 µM
[10] = molecular target: RAF proto-oncogene serine/threonine-protein kinase (Homo sapiens) (UniProt P04049); conditions: at 0.1 µM;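 note: values are mean CRAF kinase inhibition from profiling of the GSK Published Kinase Inhibitor Set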
Sequence of RAF proto-oncogene serine/threonine-protein kinase (Homo sapiens) (P04049 whole entry): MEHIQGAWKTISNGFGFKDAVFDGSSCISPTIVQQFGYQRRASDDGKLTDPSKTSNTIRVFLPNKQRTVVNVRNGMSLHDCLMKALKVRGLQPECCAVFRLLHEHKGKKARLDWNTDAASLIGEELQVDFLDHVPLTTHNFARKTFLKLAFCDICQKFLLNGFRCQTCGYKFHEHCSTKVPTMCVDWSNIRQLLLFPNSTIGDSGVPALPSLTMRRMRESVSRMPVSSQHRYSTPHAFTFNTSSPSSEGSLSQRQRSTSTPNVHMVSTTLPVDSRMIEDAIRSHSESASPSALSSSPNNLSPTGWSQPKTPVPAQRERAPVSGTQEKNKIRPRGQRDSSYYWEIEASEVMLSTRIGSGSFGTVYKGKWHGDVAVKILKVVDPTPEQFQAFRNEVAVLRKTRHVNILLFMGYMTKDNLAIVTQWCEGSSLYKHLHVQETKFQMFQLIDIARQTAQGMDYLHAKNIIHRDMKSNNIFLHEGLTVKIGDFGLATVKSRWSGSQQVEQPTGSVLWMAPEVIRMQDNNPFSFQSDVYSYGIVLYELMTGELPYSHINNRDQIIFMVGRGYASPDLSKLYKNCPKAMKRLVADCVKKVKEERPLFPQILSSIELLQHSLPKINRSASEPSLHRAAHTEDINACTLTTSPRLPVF

Question: What does the source list for COc1cccc(-n2ncc3c(N/N=C/c4ccncc4)ncnc32)c1?
Answer: inhibition [1]: 41.6%; inhibition [2]: 26.7%; inhibition [3]: 73%; inhibition [4]: 2.84%; inhibition [5]: 3.98%; inhibition [6]: 10.3%; inhibition [7]: 21.5%; inhibition [8]: 11%; inhibition [9]: 23.1%; inhibition [10]: -6.75%

Question: For Nc1nonc1-c1nc2cnccc2n1C1CCCCC1, which inhibition [1] is on record?
Answer: -0.87%

Question: And the inhibition [2]?
Answer: 1.72%

Question: What about the inhibition [3] of the same compound?
Answer: 3.33%

Question: What about the inhibition [4] of the same compound?
Answer: -2%

Question: What about the inhibition [5] of the same compound?
Answer: -0.79%

Question: What about the inhibition [6] of the same compound?
Answer: -2.13%

Question: What about the inhibition [7] of the same compound?
Answer: 4.56%

Question: What about the inhibition [8] of the same compound?
Answer: -1.6%

Question: And the inhibition [9]?
Answer: 5.12%

Question: And the inhibition [10]?
Answer: 2.21%

Question: For CCn1c(-c2nonc2N)nc2c(C#CC(C)(C)O)ncc(OCC3CCNCC3)c21, which inhibition [1] is on record?
Answer: 3.34%

Question: What about the inhibition [2] of the same compound?
Answer: 2.71%

Question: And the inhibition [3]?
Answer: 6.72%

Question: And the inhibition [4]?
Answer: -3.36%

Question: What about the inhibition [5] of the same compound?
Answer: -3.17%

Question: And the inhibition [6]?
Answer: 4.38%

Question: And the inhibition [7]?
Answer: 2.78%

Question: What about the inhibition [8] of the same compound?
Answer: 4.23%

Question: And the inhibition [9]?
Answer: 2.64%

Question: What about the inhibition [10] of the same compound?
Answer: 3.07%

Question: Which results are given for NS(=O)(=O)c1ccc(-c2ccc3c(NC(=O)C4CC4)n[nH]c3c2)cc1?
Answer: inhibition [1]: 13%; inhibition [2]: 0.69%; inhibition [3]: 2.38%; inhibition [4]: 0.78%; inhibition [5]: 0.22%; inhibition [6]: 2.45%; inhibition [7]: 5.35%; inhibition [8]: 2.03%; inhibition [9]: 3.48%; inhibition [10]: 4.2%

Question: With Fc1ccc(-c2ncn(C3CCNCC3)c2-c2ccnc(Oc3ccccc3)n2)cc1 as the compound, how does the inhibition [1] read?
Answer: 0.47%

Question: And the inhibition [2]?
Answer: 1.72%

Question: And the inhibition [3]?
Answer: -0.9%

Question: What about the inhibition [4] of the same compound?
Answer: -4.16%

Question: And the inhibition [5]?
Answer: -3.08%

Question: And the inhibition [6]?
Answer: 2.53%

Question: What about the inhibition [7] of the same compound?
Answer: 4.3%

Question: And the inhibition [8]?
Answer: 2.57%

Question: What about the inhibition [9] of the same compound?
Answer: 4.15%

Question: And the inhibition [10]?
Answer: -1.35%

Question: How did the inhibition [1] turn out when NS(=O)(=O)c1ccc(N/C=C2\C(=O)Nc3ccc4ncsc4c32)cc1 was run?
Answer: 24.1%

Question: And the inhibition [2]?
Answer: 2.73%

Question: What about the inhibition [3] of the same compound?
Answer: 26.7%

Question: What about the inhibition [4] of the same compound?
Answer: -5.22%

Question: What about the inhibition [5] of the same compound?
Answer: 5.97%

Question: And the inhibition [6]?
Answer: 11%

Question: And the inhibition [7]?
Answer: 41%

Question: And the inhibition [8]?
Answer: 9.06%

Question: And the inhibition [9]?
Answer: 37.5%

Question: And the inhibition [10]?
Answer: -1.4%

Question: For NC(=O)c1sc(-n2cnc3cc(C(F)(F)F)ccc32)cc1OCc1ccccc1Br, which inhibition [1] is on record?
Answer: 2.02%

Question: And the inhibition [2]?
Answer: 2.56%

Question: And the inhibition [3]?
Answer: 3.46%

Question: And the inhibition [4]?
Answer: -0.71%

Question: What about the inhibition [5] of the same compound?
Answer: 1.87%

Question: What about the inhibition [6] of the same compound?
Answer: 3.64%

Question: And the inhibition [7]?
Answer: 2.26%

Question: And the inhibition [8]?
Answer: 1.31%

Question: What about the inhibition [9] of the same compound?
Answer: 2.01%

Question: What about the inhibition [10] of the same compound?
Answer: 1.82%

Question: How did the inhibition [1] turn out when Cc1cc(-c2ccco2)cc(C)c1/C=C/c1cncc(-c2nn[nH]n2)c1 was run?
Answer: 0.02%

Question: And the inhibition [2]?
Answer: 1.68%

Question: What about the inhibition [3] of the same compound?
Answer: 6.08%

Question: What about the inhibition [4] of the same compound?
Answer: -1.84%

Question: What about the inhibition [5] of the same compound?
Answer: 0.77%

Question: And the inhibition [6]?
Answer: 1.61%

Question: And the inhibition [7]?
Answer: 1.61%

Question: And the inhibition [8]?
Answer: 1.63%

Question: And the inhibition [9]?
Answer: 3%

Question: And the inhibition [10]?
Answer: -1.69%

Question: Which inhibition [1] does the source give for COc1cccc(COc2cc(-n3cnc4ccccc43)sc2C(N)=O)c1 here?
Answer: -0.77%

Question: And the inhibition [2]?
Answer: 0.89%

Question: What about the inhibition [3] of the same compound?
Answer: 1.25%

Question: What about the inhibition [4] of the same compound?
Answer: -1.78%

Question: What about the inhibition [5] of the same compound?
Answer: 0.73%

Question: And the inhibition [6]?
Answer: -0.39%

Question: What about the inhibition [7] of the same compound?
Answer: 1.18%

Question: What about the inhibition [8] of the same compound?
Answer: 0.3%

Question: What about the inhibition [9] of the same compound?
Answer: 1.75%

Question: And the inhibition [10]?
Answer: 2.33%

Question: How did the inhibition [1] turn out when COc1cc(C=NNc2ncnc3c2cnn3Cc2ccccc2)ccc1O was run?
Answer: 7.59%

Question: And the inhibition [2]?
Answer: 14.6%

Question: And the inhibition [3]?
Answer: 30%

Question: What about the inhibition [4] of the same compound?
Answer: 2.67%

Question: And the inhibition [5]?
Answer: 1.13%

Question: What about the inhibition [6] of the same compound?
Answer: -5.44%

Question: What about the inhibition [7] of the same compound?
Answer: -5.52%

Question: What about the inhibition [8] of the same compound?
Answer: -5.58%

Question: And the inhibition [9]?
Answer: -4.22%

Question: What about the inhibition [10] of the same compound?
Answer: -0.2%

Question: What does the source list for CCn1c(-c2nonc2N)nc2c(C#CC(C)(C)O)ncc(OC[C@@H]3CCCN3)c21?
Answer: inhibition [1]: 1.75%; inhibition [2]: -0.57%; inhibition [3]: 2.07%; inhibition [5]: -0.24%; inhibition [6]: 0.45%; inhibition [7]: 0.01%; inhibition [8]: 0.87%; inhibition [9]: 0.05%; inhibition [10]: 3.13%

Question: CCn1c(-c2nonc2N)nc2c(C#CCN)ncc(OCCCN)c21 was tested. Which inhibition [1] did it give?
Answer: 3.68%

Question: What about the inhibition [2] of the same compound?
Answer: 0.61%

Question: And the inhibition [3]?
Answer: 3.6%

Question: What about the inhibition [4] of the same compound?
Answer: 2.74%

Question: What about the inhibition [5] of the same compound?
Answer: 2.46%

Question: What about the inhibition [6] of the same compound?
Answer: -4.66%

Question: What about the inhibition [7] of the same compound?
Answer: -4.6%

Question: And the inhibition [8]?
Answer: -5.05%

Question: And the inhibition [9]?
Answer: -3.78%

Question: And the inhibition [10]?
Answer: 2.59%

Question: With COc1cc2c(cc1Nc1nc(Nc3ccsc3C(N)=O)c3cc[nH]c3n1)N(C(=O)CN(C)C)CCC2 as the compound, how does the inhibition [2] read?
Answer: 1.43%

Question: What about the inhibition [3] of the same compound?
Answer: 2.18%

Question: And the inhibition [4]?
Answer: -0.11%

Question: And the inhibition [5]?
Answer: 1.86%

Question: What about the inhibition [6] of the same compound?
Answer: -0.02%

Question: What about the inhibition [7] of the same compound?
Answer: 1.67%

Question: What about the inhibition [8] of the same compound?
Answer: 0.32%

Question: And the inhibition [9]?
Answer: 0.47%

Question: And the inhibition [10]?
Answer: -0.98%

Question: What does the source list for CCn1c(-c2nonc2N)nc2c(C#CC(C)(C)O)nc(O[C@@H](CN)c3ccccc3)cc21?
Answer: inhibition [1]: 6.97%; inhibition [2]: 2.89%; inhibition [3]: 23.8%; inhibition [4]: 0.99%; inhibition [5]: 1.24%; inhibition [6]: -0.9%; inhibition [7]: 5.48%; inhibition [8]: -1.97%; inhibition [9]: 6.51%; inhibition [10]: -3.13%
